{"source": "ChEMBL document CHEMBL3988442", "about": "“University of Dundee, Small-Polar-MMV Screening Library” (2021)", "note": "Out of some 48,000 compounds screened, about 13,000 (27%) showed an effect of 50% or more. The list shows a part of the results.", "data": [{"test_system": "Wolbachia pipientis", "test": "Anti-Wolbachia Cell-Based Screen", "assay_type": "functional", "parameters": "scale not given: in the data most compounds retested in dose-response had high values", "conditions": "5 µM", "units": {"Percent Effect": "%"}, "values": [{"smiles": "Cc1csc(CNc2cnn(C(C)C)c2)n1", "Percent Effect": 2.502}, {"smiles": "CCc1noc(CN(C)CCC(=O)Nc2ccccc2C#N)n1", "Percent Effect": 9.134}, {"smiles": "Cn1nccc1C(=O)NCCN1CCC(O)(c2ccc(F)cc2)CC1", "Percent Effect": 137.8}, {"smiles": "COCCN1CCCC1c1nccnc1Nc1nc(C)cs1", "note": "(stereo not drawn)", "Percent Effect": -1.129}, {"smiles": "CN(CCC1CCCCO1)c1nncc(-c2ccccc2)n1", "note": "(stereo not drawn)", "Percent Effect": 3.225}, {"smiles": "CCc1cc(=O)[nH]c(SCc2ccccn2)n1", "Percent Effect": 161.3}, {"smiles": "COCCN1CCCC12CCN(Cc1cncn1C)CC2.O=C(O)C(F)(F)F.O=C(O)C(F)(F)F", "Percent Effect": -4.301}, {"smiles": "O=C(O)C(F)(F)F.O=C1[C@H]2CN(C3CCOC3)C[C@H]2CN1c1ccccc1", "note": "(stereo partly drawn)", "Percent Effect": -7.814}, {"smiles": "CCc1cnc(CN2CCCC2c2noc(C3CC3)n2)o1", "note": "(stereo not drawn)", "Percent Effect": 2.963}, {"smiles": "CCn1cc(S(=O)(=O)NC2CCCN(CC3CCCCC3)C2)cn1", "note": "(stereo not drawn)", "Percent Effect": 19.95}, {"smiles": "O=C(CS(=O)(=O)c1ccc(Cl)cc1)NC1CCCc2ccccc21", "note": "(stereo not drawn)", "Percent Effect": 1.396}, {"smiles": "CNC(=O)c1n[nH]c2c1C(c1cccc3nsnc13)CC(=O)N2", "note": "(stereo not drawn)", "Percent Effect": 1.687}, {"smiles": "CC(NCc1cccc2c1OCCO2)c1cc2c(cc1Br)OCCO2", "note": "(stereo not drawn)", "Percent Effect": -2.569}, {"smiles": "N#Cc1ccc(OC2CCN(C(=O)c3ccc(Br)o3)CC2)nc1", "Percent Effect": 22.17}, {"smiles": "CCOCCNCC1CCN(CCO)CC1", "Percent Effect": -14.57}, {"smiles": "Cc1ncc2c(n1)CN(Cc1nc3c(F)cccc3[nH]1)CC2", "Percent Effect": -1.881}, {"smiles": "COc1cc(NC(=O)NCCO)ccc1N1CCOC1=O", "Percent Effect": -1.059}, {"smiles": "CN(C(=O)Cc1coc(-c2cccs2)n1)C1(C#N)CCC1", "Percent Effect": 3.793}, {"smiles": "CCc1nnc(N2CCN(c3ccccc3)C(=O)C2)o1", "Percent Effect": 1.843}, {"smiles": "Cc1cc(C)n(-c2ccc(NCCNS(=O)(=O)c3ccccc3)nn2)n1", "Percent Effect": 5.574}, {"smiles": "Cc1cc(C)n(C2CCCN(C(=O)c3cccc4[nH]ncc34)C2)n1", "note": "(stereo not drawn)", "Percent Effect": 4.56}, {"smiles": "CS(=O)(=O)c1ccc(NC(=O)N2CCc3sccc3C2)cn1", "Percent Effect": 17.51}, {"smiles": "Cn1nc(CNC(=O)C2CCCCC2)cc1C1CC1", "Percent Effect": 119.6}, {"smiles": "Cc1noc(C(C)N2CCN(Cc3cccc(C#N)c3)CC2)n1", "note": "(stereo not drawn)", "Percent Effect": 7.153}, {"smiles": "Fc1ccc(CN2CCO[C@H]3[C@H](OCc4ccncc4)CC[C@@H]32)cc1.O=C(O)C(F)(F)F.O=C(O)C(F)(F)F", "Percent Effect": 140.9}, {"smiles": "Cc1nc(CN(C)C(=O)Nc2cccc(COC(C)C)c2)no1", "Percent Effect": -5.04}, {"smiles": "CNC(=O)C1CN(C(C)C)CCN1c1ncccn1", "note": "(stereo not drawn)", "Percent Effect": 82.95}, {"smiles": "c1cnc(N2CCCC(c3n[nH]c4ncccc34)C2)nc1", "note": "(stereo not drawn)", "Percent Effect": 152.2}, {"smiles": "Cc1cccc(C)c1CNC1(CCO)CCOCC1", "Percent Effect": 0.8259}, {"smiles": "O=C(NCc1nnc2n1CCC2)c1ccc(Br)s1", "Percent Effect": 111.9}, {"smiles": "Cn1cccc1C(=O)N1CCCCC12CC(=O)N(c1cccnc1)C2.O=C(O)C(F)(F)F", "note": "(stereo not drawn)", "Percent Effect": -1.407}, {"smiles": "CCc1cnc(N2CCC(=O)N(CC3CC3)C(C(C)C)C2)nc1", "note": "(stereo not drawn)", "Percent Effect": -22.71}, {"smiles": "CC(=O)N1CCC2(CC1)CN(C(=O)c1ccc3c(c1)OCCO3)C2", "Percent Effect": -18.73}, {"smiles": "Cc1cc(CN(C)C(=O)NC(C)Cc2ccco2)no1", "note": "(stereo not drawn)", "Percent Effect": 4.671}, {"smiles": "Cc1ccc2nc(CN(Cc3ccc(C#N)cc3)C(C)C)cc(=O)n2c1", "Percent Effect": -2.733}, {"smiles": "O=C(COCc1ccccc1)N1CCC(OCc2cccnc2)CC1", "Percent Effect": -1.111}, {"smiles": "CCc1nc2c(N3CCC4(CC3)CNC(=O)C4)ncnc2o1", "Percent Effect": 4.745}, {"smiles": "Cc1ccccc1-c1noc(-c2ccc(N(C)C3CCOCC3)nc2)n1", "Percent Effect": 1.469}, {"smiles": "Cc1cnn(-c2ccc(C(=O)N3CCCC(n4ccnc4C)C3)cc2)c1", "note": "(stereo not drawn)", "Percent Effect": 110}, {"smiles": "c1cc(CN2CCCC(c3ccnc4nccn34)C2)ccn1", "note": "(stereo not drawn)", "Percent Effect": 150}, {"smiles": "CC(C)CCN1CCCC12Cc1ccccc1CNC2=O", "note": "(stereo not drawn)", "Percent Effect": 106.1}, {"smiles": "COc1ccc(CN2CC[C@H](NC(C)=O)[C@@H](O)CC2)c(OC)c1", "Percent Effect": -2.423}, {"smiles": "CCS(=O)(=O)N1C[C@H]2CN(CC3CC3)C(=O)[C@H]2C1", "Percent Effect": 114.7}, {"smiles": "CC(Cc1ccccc1F)NC(=O)CCc1nc(-c2nnc[nH]2)no1", "note": "(stereo not drawn)", "Percent Effect": 5.01}, {"smiles": "Cc1nn(C)c2c(NCc3ccccc3F)nc(C3CC3)nc12", "Percent Effect": -10.39}, {"smiles": "CCC[C@@H]1CN(C(=O)Cc2sc(C)nc2C)C[C@H]1C(=O)O", "Percent Effect": 9.333}, {"smiles": "O=C(O)[C@]12CCCN(Cc3cccnc3)[C@@H]1CCN(c1cnccn1)C2", "Percent Effect": -19.78}, {"smiles": "Cc1cc2c(cc1C(=O)N1CCC3(CC(=O)NC3=O)C1)OCCO2", "note": "(stereo not drawn)", "Percent Effect": -6.886}, {"smiles": "CC(C)c1ccc(OCn2ccc(C(=O)N3CCCC3)n2)cc1", "Percent Effect": -7.702}, {"smiles": "CN(C)C(=O)N1CCC2(CC1)NC(=O)c1ccccc12.Cl", "Percent Effect": -7.31}, {"smiles": "CC(C)(C)c1nnc(CN2CCC(c3cc4ccccc4[nH]3)CC2)o1", "Percent Effect": 4.334}, {"smiles": "Cc1ncc(S(=O)(=O)Nc2ccnn2C(C)C)[nH]1", "Percent Effect": -21.74}, {"smiles": "CS(=O)(=O)N1CCN(C(=O)c2[nH]c3ccc(Cl)cc3c2Cl)CC1", "Percent Effect": -22.4}, {"smiles": "Cc1ncsc1CCn1ccnc1-c1cc2n(n1)CCCNC2", "Percent Effect": -9.491}, {"smiles": "Cc1cn[nH]c1C1CCCCN1C(=O)CCc1c(C)n[nH]c1C", "note": "(stereo not drawn)", "Percent Effect": 119.5}, {"smiles": "COc1ccnc(CN2CCC(O)(c3ccc(C)cn3)CC2)c1OC", "Percent Effect": -7.822}, {"smiles": "CC(C)c1cc(CN2CCC(N)CC2)no1", "Percent Effect": 118.3}, {"smiles": "O=C(O)C(F)(F)F.O=C(c1ccsc1)N1C[C@H]2CN(Cc3cccnc3)C(=O)[C@H]2C1", "Percent Effect": -7.854}, {"smiles": "CNC(=O)c1ccc(Cn2ccnc2S(C)(=O)=O)cc1", "Percent Effect": -4.025}, {"smiles": "O=C(NC1CCCCC1)N1C[C@@H]2OCCN(C(=O)c3ccco3)[C@@H]2C1", "Percent Effect": 2.504}, {"smiles": "Cc1cn2c(=O)c(-c3ccnc(N4CCC[C@@H]4CO)n3)cnc2s1", "Percent Effect": 87.72}, {"smiles": "Cc1cc(C(=O)Nc2ccc(OC3CCOCC3)c(C)c2)[nH]n1", "Percent Effect": -9.28}, {"smiles": "CC(C)(C)n1ncc(NCCc2ccccc2C(F)(F)F)c(Cl)c1=O", "Percent Effect": 139.1}, {"smiles": "O=C1NCC(C(=O)Nc2ncc(Cc3ccccc3)s2)N1", "note": "(stereo not drawn)", "Percent Effect": 107.9}, {"smiles": "O=C(Cc1cn2ccsc2n1)N(Cc1ccco1)CC1CCCO1", "note": "(stereo not drawn)", "Percent Effect": 1.448}, {"smiles": "O=C(O)C1(Oc2cccc(F)c2)CCN(c2ccncc2)CC1", "Percent Effect": -29.88}, {"smiles": "Cc1nn(C)c(C)c1C1CCCN1Cc1nc(-c2cccs2)no1", "note": "(stereo not drawn)", "Percent Effect": 66.61}, {"smiles": "COc1ccc(C)c2c1N(C(=O)c1ccc3nnc(C)n3c1)CCC2", "Percent Effect": -2.27}, {"smiles": "CN1CCc2ccc(NCc3cscn3)cc2C1=O", "Percent Effect": 26.59}, {"smiles": "O=C(CCc1ccc(F)c(F)c1)N1CCCCC1Cn1cccn1", "note": "(stereo not drawn)", "Percent Effect": 87.24}, {"smiles": "COCCc1noc(CN(C)C(=O)c2cccc(N3CCCC3=O)c2)n1", "Percent Effect": -10.13}, {"smiles": "Cc1ccc(CN2CCC3(CCCN(Cc4ccc(F)c(F)c4)C3)C2)o1", "note": "(stereo not drawn)", "Percent Effect": -5.305}, {"smiles": "COC(=O)C(O)C1CCN(CCc2ccncc2)CC1", "note": "(stereo not drawn)", "Percent Effect": -5.946}, {"smiles": "CCCN(CC1CC1)C(=O)Cn1ccccc1=O", "Percent Effect": -7.373}, {"smiles": "CCn1ncc2c1CCCC2NCc1cscn1", "note": "(stereo not drawn)", "Percent Effect": -5.451}, {"smiles": "CN(Cc1ccccc1O)C(=O)Nc1cc(F)cc(N2CCCC2)c1", "Percent Effect": -6.524}, {"smiles": "O=C(c1ccccc1-n1cccn1)N1CCC(Nc2cccnn2)CC1", "Percent Effect": 157.4}, {"smiles": "Cc1cnc(C(=O)N2C[C@H]3CN(Cc4cccs4)C[C@H]3C2)cn1", "Percent Effect": 71.69}, {"smiles": "CCC[C@H]1CN(S(=O)(=O)c2ccc(CC)s2)C[C@@H]1N", "Percent Effect": -3.149}, {"smiles": "COc1ccc(-c2noc(CN3CC(n4cccn4)C3)n2)c(OC)c1", "Percent Effect": 7.442}, {"smiles": "CN1C(=O)CC(c2ccncc2)C12CCN(c1ncccn1)CC2.O=C(O)C(F)(F)F", "note": "(stereo not drawn)", "Percent Effect": -40.6}, {"smiles": "O=C(O)CCNC(=O)Cc1csc(-c2cccc(Cl)c2)n1", "Percent Effect": 119}, {"smiles": "CCc1[nH]ncc1C(=O)N1CCCN(Cc2cnn(C(C)C)c2)CC1", "Percent Effect": -9.524}, {"smiles": "O=C(NCc1nc2ccccc2[nH]1)c1cnn2c1OCCC2", "Percent Effect": 8.573}, {"smiles": "COc1cccc(S(=O)(=O)CCN2CCCCC2)c1", "Percent Effect": 0.4821}, {"smiles": "Cc1ccc(S(=O)(=O)N2CCn3nc(C)nc3C2)c(Cl)c1", "Percent Effect": 0.9769}, {"smiles": "O=C1COc2cc(S(=O)(=O)NCCC3=CCCCC3)c(Br)cc2N1", "Percent Effect": 12.05}, {"smiles": "CCOC(=O)CN1C(=O)CN(S(C)(=O)=O)CCC(OC)c2ccccc21", "note": "(stereo not drawn)", "Percent Effect": 83.87}, {"smiles": "N#CCC(=O)NCc1nnc2n1CCN(Cc1cccs1)C2", "Percent Effect": 6.584}, {"smiles": "CN(C)CCNc1ncccc1CNC(=O)Nc1cc(F)cc(F)c1", "Percent Effect": -8.67}, {"smiles": "O=S(=O)(Cc1ccccc1F)NC(CO)c1ccco1", "note": "(stereo not drawn)", "Percent Effect": 6.014}, {"smiles": "COCC(=O)N1CCC2(CCC2NS(=O)(=O)c2ccccc2)CC1", "note": "(stereo not drawn)", "Percent Effect": 2.757}, {"smiles": "Cc1cnc(C)c(N2CCN(CCCc3[nH]nc(C)c3C)CC2)n1", "Percent Effect": 13.39}, {"smiles": "CC[C@H]1N(Cc2ccc(OC)cc2)CCC[C@]12CCC(=O)N2C", "Percent Effect": 102.5}, {"smiles": "Cc1ccc(C(=O)NCCCN(C)S(C)(=O)=O)c(=O)[nH]1", "Percent Effect": -1.59}, {"smiles": "Cn1c(=O)n(C)c2nc(Cl)c(CC(=O)c3ccc(F)cc3)n2c1=O", "Percent Effect": 131.2}, {"smiles": "CC(=O)c1ccc(N2CCN(C(=O)c3cnn4c3OCCC4)CC2)cc1", "Percent Effect": 108.1}, {"smiles": "CN1CCCc2cc(CNC(=O)c3cccnc3O)ccc21", "Percent Effect": 90.33}, {"smiles": "Cc1nc(CN2CCc3cc(C(=O)O)c(N(C)C)nc3CC2)cs1.O=C(O)C(F)(F)F.O=C(O)C(F)(F)F", "Percent Effect": 99.11}, {"smiles": "CN(C)[C@@H]1CO[C@H](CNC(=O)CC(C)(C)C)[C@H]1O", "Percent Effect": -5.201}, {"smiles": "Cc1noc(C)c1CN(Cc1ccccc1)C(C)C", "Percent Effect": -1.884}, {"smiles": "CNS(=O)(=O)CCCN1CCCN(Cc2ccccc2)CC1C", "note": "(stereo not drawn)", "Percent Effect": -3.956}, {"smiles": "CCCc1cc(=O)n(CC(=O)NC(C)C)c(-n2nc(C)cc2C)n1", "Percent Effect": 152.6}]}]}
